The whole screen tested about 16,000 compounds, of which about 5,100 (32%) were called active. Inconclusive results (about 25%) are left out. The list shows a part of the results. A number with no mark means an inactive call. Calls come from the whole dose curve; as a rule, active = well fitted curve in the direction sought with a large enough effect; inconclusive = small, poorly fitted or top-dose-only effect, or effect the other way; inactive = no such curve, though single readings can be large or run the other way.
target: Cytochrome P450 3A4 (Homo sapiens) (UniProt P08684); experiment: Cytochrome panel assay with activity outcomes; details: recombinant CYP, pro-luciferin dealkylation, luminescence, p450-cyp3a4; series mostly up to 57.1 µM
Sequence (P08684 whole entry, looked up): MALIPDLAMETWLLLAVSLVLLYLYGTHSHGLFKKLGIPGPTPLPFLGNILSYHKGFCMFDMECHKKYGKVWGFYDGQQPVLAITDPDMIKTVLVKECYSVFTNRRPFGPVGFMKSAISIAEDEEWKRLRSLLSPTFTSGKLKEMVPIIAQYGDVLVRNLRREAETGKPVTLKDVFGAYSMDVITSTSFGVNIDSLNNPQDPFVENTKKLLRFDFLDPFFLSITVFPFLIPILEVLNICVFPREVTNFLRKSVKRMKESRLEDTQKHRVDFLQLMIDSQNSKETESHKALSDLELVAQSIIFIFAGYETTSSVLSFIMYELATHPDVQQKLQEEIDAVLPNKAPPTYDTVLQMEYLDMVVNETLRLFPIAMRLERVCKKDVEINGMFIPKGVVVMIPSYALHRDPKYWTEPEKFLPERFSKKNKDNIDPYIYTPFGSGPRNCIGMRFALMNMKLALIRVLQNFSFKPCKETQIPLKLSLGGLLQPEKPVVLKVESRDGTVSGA
% is set by controls: 0 for no effect and ±100 for the full control effect.

SMILES	activity, negative = inhibition	AC50
NC1CCN(c2cccc(Cl)n2)CC1	–	inactive
COc1cccc(-c2[nH]nc3c2C(c2ccsc2)C(C#N)=C(N)O3)c1 (configuration not stated)	–	7.08 µM (active)
CCCCOC(=O)NS(=O)(=O)c1sc(CC(C)C)cc1-c1ccc(Cn2c(CC)nc3c(C)cc(C)nc32)cc1	–	3.16 µM (active)
COc1ccc(C(=O)C(OC(=O)CNC(=O)c2ccco2)c2ccccc2)cc1 (configuration not stated)	–	14.1 µM (active)
COc1ccc(CNc2ncncc2-c2ccccc2C)c(OC)c1	–	0.398 µM (active)
CCCCC(=O)Nc1ccc(C(=O)NNC(=O)CCc2ccccc2)cc1	–	inactive
CCOc1cc(C)c(S(=O)(=O)Nc2ccc3cn[nH]c3c2)cc1C	–	0.316 µM (active)
COc1cc(C(=O)OC(C)C(=O)Nc2ccc3c(c2)OCO3)ccc1OCc1c(C)noc1C (configuration not stated)	–	0.631 µM (active)
Nc1ccc(C(=O)C[C@H](N)C(=O)O)cc1O	-6.46% [at 11.4 µM]	–
Cc1cc2c(cc1C)NC(c1nc3ccccc3[nH]1)C1=C(CC(C)(C)CC1=O)N2 (configuration not stated)	–	12.6 µM (active)
Cc1noc2ncnc(Oc3ccc4ccccc4c3)c12	–	inactive
N=C(N)SCC(=O)O	-3.45% [at 11.4 µM]	–
CC1CCCC(C)N1C(=O)c1cc(-c2ccc(Cl)c(Cl)c2)on1 (configuration not stated)	–	12.6 µM (active)
CCCCc1ccc(NC(=S)NCc2cccs2)cc1	-10% [at 2.29 µM]	–
C[N+](C)(N)CCC[N+](C)(C)N	-4.61% [at 11.4 µM]	–
O=C(c1ccncc1)N1CCC2(CC1)CCN(C(c1ccccc1)c1ccccc1)CC2	–	inactive
CC1CCc2c(C(=O)Nc3nccs3)csc2C1 (configuration not stated)	-19.8% [at 11.4 µM]	–
CCn1c(C)nc2cc(S(=O)(=O)C(F)F)ccc21	9.09% [at 11.4 µM]	–
O=C(NCCO)c1ccc(Cl)cc1	-18% [at 11.4 µM]	–

SMILES	activity, negative = inhibition	AC50
O=C(N/N=C/c1cccc(Oc2ccccc2)c1)c1cccc(Br)c1	–	inactive
Cc1ncc([N+](=O)[O-])n1CCOC(=O)NC(NCc1ccccc1)C(Cl)(Cl)Cl (configuration not stated)	–	15.8 µM (active)
Cc1noc(C)c1-c1nc(NCCN2CCOCC2)c2ccccc2n1	–	12.6 µM (active)
CC(C)Oc1ccc(CNC(=O)CC(c2ccccc2)c2cc(Cl)ccc2O)cc1 (configuration not stated)	–	10 µM (active)
O=C(NCC(=O)N(c1ccccc1)C(C(=O)NC1CCCC1)c1cccnc1)c1cccs1 (configuration not stated)	–	2 µM (active)
COc1ccc(Oc2ncc3nc(C)c(=O)n(-c4ccccc4)c3n2)cc1	–	5.01 µM (active)
Cc1cccc(NC(=O)CSc2nc(-c3ccccc3)c(C#N)c(=O)[nH]2)c1C	4.48% [at 0.457 µM]	–
CC(=O)ON(C(C)=O)S(=O)(=O)c1ccc(Cl)cc1	–	inactive
CC1=NN(c2ccccc2)C(=O)C1C(=O)c1ccc(Cl)cc1 (configuration not stated)	–	inactive
N=c1nc(N2CCCCC2)cc(N)n1O	–	inactive
COC(=O)c1ccc(C(NC(=O)c2ccco2)[C@]2(C)C[C@H]2C2CCCCC2)cc1 (some centres not stated)	–	7.94 µM (active)
CC[C@H](Cc1c(I)cc(I)c(N)c1I)C(=O)O	-23.4% [at 25.6 µM]	–
CCOC(=O)c1sc(NC(=O)CSc2nc(C)cc(C)c2C#N)c(C#N)c1C	-17.1% [at 2.29 µM]	–
COCc1nnc(NC(=O)c2ccc(S(=O)(=O)N3CCCCCC3)cc2)o1	–	inactive
OCCCNCc1ccccn1	-7.75% [at 11.4 µM]	–
COC(=O)C1=C(C)NC(C)=C(C(=O)OCCSc2ccccc2)[C@@H]1C	–	10 µM (active)
O=C(c1ccncc1)N1CCC2(CCN(Cc3nccs3)CC2)CC1	–	inactive
Cc1ccc(Nc2ccc(-n3ccnc3)nn2)cc1C	–	0.0794 µM (active)
O=C(O)[C@H](Cc1ccc(O)c([N+](=O)[O-])c1)N1C(=O)c2ccccc2C1=O	6.92% [at 11.4 µM]	–

SMILES	activity, negative = inhibition	AC50
CCCCCc1nnc(NC(=O)C(=O)OCC)s1	1.6% [at 2.29 µM]	–
CO[C@H]1COC(=O)CCC[C@H](C)[C@@H](OC)COC(=O)C/C=C\[C@@H]1C	-19.5% [at 11.4 µM]	–
Nc1nc(-c2ccccc2)c(-c2ccccc2)c(-c2nc(N)nc(-c3ccccc3)c2-c2ccccc2)n1	4.04% [at 11.4 µM]	–
O=C(O)Cc1c(O)ccc2ccccc12	-10.5% [at 11.4 µM]	–
CO[C@@H]1COC(=O)[C@H](C)NC(=O)C/C=C\[C@@H](C)[C@@H](NS(=O)(=O)c2ccc(C)cc2)COC(=O)C/C=C\[C@@H]1C	5.93% [at 11.4 µM]	–
CC(C)(C)C(=O)[C@H]([C@@H](c1ccccc1)N1CCOCC1)N1CCOCC1	–	2.51 µM (active)
CCCCNC(=O)NS(=O)(=O)c1ccc(C(=O)OC(C)C)o1	–	inactive
C#CCCCO/N=C1/C[C@@H](O)[C@@H](O)[C@@H]2[C@H]3C(=O)N(c4ccc(F)cc4F)C(=O)[C@@H]3CC[C@H]12	–	3.98 µM (active)
COc1ccc(NC2=NC(=S)N(c3ccc(C)cc3)C23CCCCC3)cc1	–	inactive
C[C@H](c1ccccc1)N1C(=O)[C@H]2[C@@H]3[C@H](O)[C@H](O)CC(=O)[C@H]3CC[C@H]2C1=O	-18.1% [at 11.4 µM]	–
COc1ccc2cc3cc(C(=O)NCCCN4CCOCC4)oc3nc2c1	–	10 µM (active)
NC(=O)CNC(=O)[C@@H]1CC2(CC(c3ccccc3)=NO2)CN1C(=O)c1ccc(Br)cc1 (some centres not stated)	-5.09% [at 11.4 µM]	–
O=C(N[C@@]1(C(=O)O)C[C@@H]1c1ccccc1)c1ccccc1	-6.56% [at 11.4 µM]	–
NCCC(=O)O	–	inactive
C[C@H]1C2=C3C(CC[C@H]4C(OCc5ccc(F)cc5C(F)(F)F)OC[C@](C)([C@@H]34)N(C(=O)OC(C)(C)C)C2)C2COC(=O)OCC21 (some centres not stated)	–	20 µM (active)
Cc1c(NC(=S)/C=C2\N(C)c3ccccc3C2(C)C)c(=O)n(-c2ccccc2)n1C	–	5.62 µM (active)
CCNC(=O)NC(=O)CSc1nc2ccccc2n1CC(C)C	–	12.6 µM (active)
COc1cccc(-c2ccc3ncnc(NC4CC4)c3c2)c1	–	2 µM (active)
CCCCCC1=C2CNC(Cc3ccccc3)(C(=O)OC)C=C2C(C)C1=O (configuration not stated)	–	15.8 µM (active)
